Experimental data published in PubChem BioAssay AID1508625 (Wald Lab, School of Medicine, Case Western Reserve …, 2021).

Assay: enhancers of NK cell killing of ovarian tumor cells, primary screen, imaging, OVCAR3, primary NK cells, calcein-AM imaging (AID 1508625);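 also: compound given to NK cells 16 h before adding targets at 1.5 to 1 ratio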
Conditions: OVCAR3 lysis by primary NK cells, at 5 µM; z-score: measured here: robust Z-score, single-point normalisation

| Compound | z-score | corrected activity, negative = more killing [%] |
| --- | --- | --- |
| CCOCCCNC(=O)c1ccc(N2CCCC2=O)cc1 | -1.26 | -4.67 |
| O=C(NN=Cc1ccc(O)cc1)c1cc(-c2ccc3ccccc3c2)n[nH]1 | 0.236 | 0.541 |
| CCCc1c(C)c2cc3c(C)coc3cc2oc1=O | -2.03 | -6.81 |
| CS(=O)(=O)N(CC(=O)N1CCOCC1)c1ccc2c(c1)OCCO2 | -1 | -1.8 |
| COc1cc2c(cc1NC(=O)COc1ccccc1F)oc1ccccc12 | 0.0792 | 0.193 |
| Cn1c2ccccc2n2c(SCC(=O)O)nnc12 | -2.01 | -4.88 |
| O=C1C2C3C=CC(C3)C2C(=O)N1CCCO (stereo not drawn) | -0.311 | -1 |
| C=CCn1c(=S)[nH]c2cc(C(=O)Nc3cccc(C(F)(F)F)c3)ccc2c1=O | -1.91 | -6.01 |
| CC(C)C(NC(=O)C12CC3CC(CC(C3)C1)C2)C(=O)NC1=NCCS1 (stereo not drawn) | 0.711 | 1.64 |
| COc1cc([N+](=O)[O-])ccc1N1C(=O)C2C3C=CC(CC3)C2C1=O (stereo not drawn) | 0.231 | 0.65 |
| N#Cc1cccn1Cc1ccccc1Cl | -1.1 | -4.07 |
| CCCCC1(CC(=O)N2CCOCC2)C(=O)N(c2ccccc2)N(c2ccccc2)C1=O | -0.786 | -2.63 |
| Cc1cc([N+](=O)[O-])ccc1N=Cc1ccc(Br)s1 | -0.944 | -2.22 |
| CN(C(=O)c1cnc2n(c1=O)CCS2)c1ccccc1 | -2.39 | -7.51 |
| CN(C)c1ccc(C=CC=C2SC(=S)N(Cc3ccccc3)C2=O)cc1 | -1.88 | -3.62 |
| O=C1NC(=S)N(c2ccc(Cl)cc2)C(=O)C1=Cc1cc(Br)ccc1O | -1.85 | -3.58 |
| COC(=O)c1cc(OC)c(OC)cc1NC(=O)c1cc(Cl)ccc1Cl | -0.842 | -1.51 |
| CC(C(=O)N1CCN(c2ccccc2)CC1)c1ccc([N+](=O)[O-])cc1 (stereo not drawn) | -1.91 | -3.44 |
| COc1ccccc1N1CCN(C(=O)c2cnn3c(C(F)(F)F)cc(-c4ccc(C)cc4)nc23)CC1 | -1.43 | -4.5 |
| COC(=O)c1sc(N2C(=O)C(=O)C(=C(O)c3ccc(Cl)cc3)C2c2ccc(C)cc2)nc1C (stereo not drawn) | -1.66 | -3.82 |

| Compound | z-score | corrected activity, negative = more killing [%] |
| --- | --- | --- |
| CCc1cc(=O)oc2c(C)c(OCC(=O)c3cccc(OC)c3)ccc12 | -1.67 | -4.48 |
| CCOc1cc(C(=S)N2CCCCC2)ccc1OC(=O)c1ccc([N+](=O)[O-])cc1 | 0.163 | 0.525 |
| CC(C)C(NC(=O)c1ccccc1)C(=O)NC1=NCCS1 (stereo not drawn) | -0.869 | -2 |
| C=CCn1c2ccccc2c2nnc(SCc3[nH]c(C(=O)OCC)c(C)c3C(C)=O)nc21 | -0.435 | -1.4 |
| CCCCN(C)C(=O)c1cc2c(=O)n3cccc(C)c3nc2s1 | -1.78 | -6.29 |
| Brc1ccc(-c2noc(CSc3ccccc3)n2)cc1 | -0.187 | -0.336 |
| CCOc1ccc2cc(C3=NN(C(=O)CCC(=O)O)C(c4ccc(Br)cc4)C3)c(Cl)nc2c1 (stereo not drawn) | -1.55 | -2.89 |
| COc1ccc(-n2c(=S)[nH]c3cc(C(=O)N4CCOCC4)ccc3c2=O)cc1 | -3.21 | -10.1 |
| O=C(CCCn1c(=S)[nH]c2cc3c(cc2c1=O)OCO3)N1CCN(Cc2ccc3c(c2)OCO3)CC1 | -0.54 | -2.04 |
| CC1=C(C)CC(C(=O)Nc2ccc(S(=O)(=O)N3CCOCC3)cc2)C(C(=O)O)C1 (stereo not drawn) | -3.17 | -10.2 |
| O=C1CSc2ccc(S(=O)(=O)N3CCOCC3)cc2N1 | -1.34 | -4.98 |
| COCCNC(=O)c1cc2cc3ccc(Cl)cc3nc2o1 | -0.897 | -3.66 |
| COc1ccc(NC(=O)NCc2ccncc2)cc1 | -1.41 | -2.54 |
| Cc1c(NC(=O)CCCCCN2C(=O)c3ccccc3C2=O)c(=O)n(-c2ccccc2)n1C | -2.47 | -6.57 |
| O=C(c1ccccc1Br)N1N=C(c2ccccc2)CC1(O)C(F)(F)F (stereo not drawn) | -1.24 | -3.24 |
| CCCSc1nc2c([nH]c3ccccc32)c(=O)n1-c1ccc(F)cc1 | -0.888 | -3.57 |
| Cc1ccc2nc(-c3ccc(Cl)c(NC(=O)Cc4ccccc4)c3)oc2c1 | -1.77 | -3.3 |
| Cc1onc(-c2ccccc2)c1C(=O)Nc1cccc2c1C(=O)c1ccccc1C2=O | -1.02 | -2.48 |
| CCOC(=O)Cn1nc(-c2ccc(C)cc2)ccc1=O | -0.23 | -0.853 |
